The results in this text go back to PubChem BioAssay AID720650 (Broad Institute, 2013).

Unmarked numbers belong to inactive results. Activity calls are given as the source filed them. How the calls were made is not given here. Some results are limits rather than exact numbers.

This assay is described as follows: C difficile toxins, biochemical counterscreen, UDPG substrate absence, confirmatory dose response (AID 720650). Conditions: series mostly up to 19.5 µM. (In general: Counterscreens check selectivity or assay interference.)
As to `CSc1cccc(NC(=O)CCc2ccccc2)c1`, the AC50 entry is “inactive”.

`O=C(C[C@H]1CC[C@H]2[C@@H](COC[C@H](O)CN2C(=O)Nc2ccc(Cl)c(Cl)c2)O1)NCc1ccncc1`: the AC50 result was “inactive”.

`COC(=O)Cc1ccc(NC(=S)NCc2ccco2)cc1`: the AC50 result was “inactive”.

In the case of `CCOc1ccccc1NC(=O)CCNS(=O)(=O)c1cccc2nonc12`, the AC50 result was “inactive”.

`CC(=O)Nc1ccc(NC(=O)[C@@H]2CCCN2S(=O)(=O)c2ccc3c(c2)OCCO3)cc1`: the AC50 entry is “inactive”.

For `Cc1cc(NC(=O)CCCN2C(=O)c3cccc4cccc(c34)C2=O)no1`, the AC50 result was “inactive”.

Regarding `COc1ccc(NC(=O)Nc2nc(C)cc(C)n2)c(OC)c1`, the AC50 result is “inactive”.

Regarding `O=C(NC(=S)Nc1ccc(N2CCOCC2)cc1)c1ccccc1`, the AC50 result is “inactive”.

Turning to `COc1cc(C(=O)Nc2scc(-c3ccccc3)c2C(=O)O)cc(OC)c1OC`, the AC50 is 13.9 µM (active).

As to `CCOC(=O)[C@H]1[C@H]2COc3ccc(OC)cc3[C@@H]2N2C(=O)CN(Cc3ccc(Cl)cc3)C(=O)[C@@]12C`, the AC50 entry was “inactive”.

On to `Cc1cccc(/C=C/c2onc(C)c2S(=O)(=O)N2CCC(C(=O)N3CCCCC3)CC2)c1`, for which the AC50 result is “inactive”.

With `Cc1ccc(S(=O)(=O)Oc2cccc(/C=N/n3cnnc3)c2)cc1`, the AC50 is over 39 µM.

With `CS(=O)(=O)Nc1cccc(C2=NN(C(=O)c3ccccc3)C(c3cccs3)C2)c1` (stereo not given), the AC50 result was “inactive”.

On to `S=c1nc(-c2cccc(Cl)c2)[nH][nH]1`, for which the AC50 is 3.82 µM (active).

For the compound `COC(=O)C[C@@H]1CC[C@@H]2[C@H](COC[C@H](O)CN2C(=O)Nc2ccccc2OC)O1`, the AC50 result is “inactive”.

Consider `CCCNC(=O)N1CC[C@@H]2[C@@H](CO)N(C)c3ccc(-c4ccc(F)cc4)cc3[C@@H]21`, for which the AC50 is 4.27 µM (active).

In the case of `CCn1c(C)nc2cc(C(=O)N/N=C/c3ccc(OC)c(O)c3)ccc21`, the AC50 result is “inactive”.

Turning to `CC(=O)N(C)C[C@@H]1Oc2cc(/C=C/c3ccccc3)ccc2S(=O)(=O)N([C@H](C)CO)C[C@@H]1C`, the AC50 was over 39 µM.

As to `CCN1CCN(c2oc(-c3ccccc3C)nc2S(=O)(=O)c2ccccc2)CC1`, the AC50 result is “inactive”.

Turning to `NS(=O)(=O)c1ccc(NC(=S)NCc2ccc3c(c2)OCO3)cc1`, the AC50 was over 39 µM.

As usually defined, the AC50 is the midpoint of the concentration-response curve, whichever way the signal moves.
